From PubChem
Pf Dd2 growth = Plasmodium falciparum Dd2 growth inhibition; P. falciparum Dd2 growth, SYBR Green, 72 h; actives 4.3% (n = 120,000); AID 1347417; Potency, µM (doses to about 28.9 µM), most hits filed as inhibitors; active = well fitted inhibition curve with a large enough effect; note: nearly all actives have a fitted effect of over 65% in size
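Readout: SYBR Green fluorescence, 485 nm excitation, 535 nm emission, after ~16 h lysis at 37C. Before that, Dd2-infected red cells (2.5% hematocrit) grew 72 h with compound, 29 uM top final concentration.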
Large screens that a line does not name were inactive. The full list was thinned out, with hits kept by preference.

O=C(c1cccnc1)N1CCCC1c1nc(CCOCC2CC2)no1 (stereo not drawn)	none
Cn1cc(-c2cnc3[nH]cc(CC(=O)Nc4cccc(F)c4)c3c2)cn1	Pf Dd2 growth 6.3µM
Cc1c(CNC(=O)c2ccc3nc(-c4ccc(F)cc4)cn3c2)cnn1C	none
O=C(CCN1CCCO1)N[C@@H]1COCC[C@@H]1OCc1ccccc1	none
CCOc1ccccc1CNC(=O)c1cccc2c1CCN2C(=O)CC	Pf Dd2 growth 10µM
CCOc1ccc(Nc2nc(-c3cccc(Cl)c3)c3c(n2)-c2ccccc2OC3)cc1	Pf Dd2 growth 10µM
COc1ccc2c(c1)C1(CCN(S(=O)(=O)c3ccc4c(c3)CC(=O)N4C)C1)C(=O)N2C (stereo not drawn)	Pf Dd2 growth 2.5µM
O=C1NC2(CCCN(C(=O)c3ccccc3F)C2)COc2ccccc21 (stereo not drawn)	none
COc1ccc(OC)c(S(=O)(=O)N[C@H]2CO[C@H]3[C@@H]2OC[C@H]3OC(=O)Nc2cccc3ccccc23)c1	none
CN(CC[C@H]1CN(C(=O)c2ccnc(Cl)c2)CC[C@H]1CC(=O)O)c1ccccc1	none
COc1cccc(CNC(=O)N2CCCC(Cn3c(C)nc4cccnc43)C2)c1 (stereo not drawn)	none
CCCCNc1nc2c(S(=O)(=O)c3ccc(Cl)cc3)nnn2c2ccsc12	none
COCc1noc([C@@H]2CN(C(=O)CC3=CCCCC3)C[C@H]2CO)n1	none
C=CCCC(=O)N1CCOc2c(O)cc(-c3nc4ccccc4s3)cc2C1	Pf Dd2 growth 11µM
Cc1oc2c(c1C(=O)N(C)C)CN(C(=O)CCc1ccccc1)CC2	Pf Dd2 growth 6.3µM
O=C(c1ccoc1)N1CC2CC(C1)[C@H]1CCCC(=O)N1C2 (stereo partly drawn)	none
CCc1ccc(S(=O)(=O)N2CCCC(Cn3cnc4cccnc43)C2)cc1 (stereo not drawn)	none
Cc1oc2c(c1C(=O)N1CCSCC1)CN(Cc1cccc(F)c1)CC2	Pf Dd2 growth 11µM
CN1CCNc2cc(NCc3ccccc3)ncc2C1	none
CCc1ccc(S(=O)(=O)N2[C@@H]3CC[C@H]2CC(NC(=O)c2ccc(F)cc2)C3)cc1 (stereo partly drawn)	none
CC(=O)NC1(C)CCN(Cc2ccc(-c3ccc4c(ccn4C)c3)cc2)C1 (stereo not drawn)	Pf Dd2 growth 10µM
Cc1ccc(-n2ncc(C(=O)Nc3ccc4c(c3)OCO4)c2C2CCN(C(=O)OC(C)(C)C)CC2)cc1	none
N#Cc1c(Nc2cccc(F)c2)sc(C(=O)c2ccc(Cl)cc2)c1N	none
CCC1(CO)CCCN(C(=O)CCc2ccc3c(c2)OCO3)C1 (stereo not drawn)	none
Cc1onc(-c2cnn(C)c2NCCc2ccccc2)c1C(=O)NCc1ccccc1	none
CC(=O)Nc1cccc(-c2cc3c(cn2)CN(Cc2ccccc2)CCN3)c1	none
CCNC(=O)N1CCCC(c2nn(C)c(=O)n2C2CCCC2)C1 (stereo not drawn)	none
CN1CCOc2c(C(=O)NCCN3CCNC3=O)cc(-c3ccc(O)c(F)c3)cc21	none
CCC(=O)N1CCc2oc(C)c(C(=O)N(C)C)c2C1	none
CC(=O)NC1(C)CCCN(Cc2cc(Br)cs2)C1 (stereo not drawn)	none
CCNC(=O)N1[C@H]2CC[C@@H]1c1cnc(-c3ccccc3)nc1C2	none
CN(Cc1ccccc1)Cc1cn(C[C@H]2CC3CCN2C[C@@H]3C(=O)NCc2ccccc2)nn1 (stereo partly drawn)	none
CC(C)NC(=O)N1CCNc2cnc(Nc3cccc(F)c3)nc2C1	none
O=C(CCC1CCN(C(=O)c2ccccc2)CC1)NCc1cccc(C(F)(F)F)c1	none
COCC(=O)N[C@H]1CO[C@H]2[C@@H]1OC[C@@H]2Nc1nccc(-c2cccc(F)c2)n1	none
Cn1cnnc1CC1CCCN(S(=O)(=O)c2ccc3c(c2)C(C)(C)C(=O)N3)C1 (stereo not drawn)	none
O=C(CC1CCCCC1)N1CCn2c(nnc2[C@@H]2C[C@@H](O)CN2Cc2ccccc2)C1	none
COC(=O)c1ccc2c(c1)nc1n2[C@@H](CNCc2ccc(S(C)(=O)=O)cc2)COC1	none
Cc1cccc(NC(=O)c2cc3c(N4CCSCC4)nc(C)cn3n2)c1	none
COc1ccc(NC(=O)Cc2ccc(N(Cc3ccc(C)cc3)C(=O)c3ccco3)cc2)cc1	Pf Dd2 growth 4.47µM
CC(C)CCN(CCC(=O)NCCc1ccccc1)C(=O)c1ccoc1	none
COc1cccc(CN2CCCC3(COc4ccccc4C(=O)N3)C2)c1 (stereo not drawn)	Pf Dd2 growth 11.2µM
COc1cccc(-c2noc(CC3CCN(C(=O)c4ccc(C)cc4)CC3)n2)c1	none
COc1ccc(Cl)cc1C(=O)N1CCC(c2n[nH]c(=O)n2-c2ccc(C)cc2)CC1	none
CCCNC(=O)N1CCC(N2C(=O)[C@H](OC)[C@@H]2c2ccncc2)CC1	none
O=C1NCCCCCCN(C(=O)CN2CCCC2=O)[C@H]2C[C@H](c3nc(Cc4ccccc4)no3)C[C@@H]12	none
COc1ccc(C(=O)N2CCCCCCNC(=O)CC2)c(OC)n1	none
O=C(NC1CCN(c2ccc(F)cc2)C1=O)c1ccc(F)cc1Cl (stereo not drawn)	none
CCN(CC)CCCNC(=O)CSc1nc2nc(C)c(Cc3c(F)cccc3Cl)c(C)n2n1	none
CCOc1ccc(Nc2c3c(nc4nncn24)CCC3)cc1	none
COCC(=O)N1CCC2(CC1)CN(c1ccccc1)C2=O	none
COc1ccc(-c2noc([C@@H](C)NCC3CCCC3)c2C(=O)O)cc1	none
COc1ccc(C(=O)N2CCN(C(=O)c3nnn4c3COC(c3ccccc3)C4)CC2)cc1F (stereo not drawn)	none
CC(C)(C)CC(=O)N1CCC(N2CCCC(C(=O)NCc3ccccc3)C2)CC1 (stereo not drawn)	none
Clc1cccc(-c2ccc(CN3CCN(C4CCNC4)CC3)o2)c1 (stereo not drawn)	none
O=S(=O)(Cc1ccccc1F)N1CCC(c2noc(-c3ccncc3)n2)C1 (stereo not drawn)	none
Fc1ccc(OCC2CCCN(c3ccc(Cn4ccnc4)cn3)C2)cc1 (stereo not drawn)	Pf Dd2 growth 11.2µM
O=C1NC2(CCCN(Cc3ccncc3)C2)Oc2ccccc21 (stereo not drawn)	none
Cc1ccc(CN2CCSc3ccc(C(=O)N4CCN(c5cccc(C)c5C)CC4)cc32)cc1	Pf Dd2 growth 6.3µM
Fc1ccccc1CNC[C@H]1Cn2cc(-c3ccccc3)nc2CO1	none
Cc1ccc(-n2ncc(C(=O)Nc3ccc4c(c3)OCCO4)c2C2CCN(C(=O)OC(C)(C)C)CC2)cc1	none
CO[C@H]1C(=O)N(C(C)C)[C@H]1C1CCN(C(=O)CCc2nc3ccccc3s2)CC1	none
O=C(NC1CCCCCCC1)C1CCCN(C2CCN(Cc3ccncc3)CC2)C1 (stereo not drawn)	Pf Dd2 growth 13µM
O=C(Nc1ccc(Cl)cc1)N1CCC2(C1)C(=O)N(CCc1ccccc1)c1ccccc12 (stereo not drawn)	Pf Dd2 growth 4.5µM
O=C(NC1CCCN(c2cc(-c3ccc(Cl)cc3)[nH]n2)C1)c1ccc2c(c1)OCO2 (stereo not drawn)	none
CCOc1ccc(C2Cn3nnc(-c4nc(-c5ccc(OC)c(F)c5)no4)c3CO2)cc1 (stereo not drawn)	none
COCCn1ncc(N2CCC(NC(=O)C3CCCCC3)CC2)cc1=O	none
